# Tests used:
# Assay in all cases: DAPPL (digital affinity profiling via proximity ligation, sequencing); 10 mM Tris-HCl pH 7.5, 50 mM NaCl, 1 mM DTT, 4% glycerol, room temperature, 30 min; GST-TFs on glutathione beads, 16-mer random dsDNA library, 0.1% formaldehyde crosslink after washing; high values mean tight binding
# Details in all cases: protein: recombinant; tags: N-terminal GST; dsDNA, one strand shown
# ELF4 = ELF4 (Homo sapiens, UniProt Q99607 1-663)
# Summary of the method: (§1)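 A tag-only sample was pooled with DNA-barcoded human transcription factors that had been expressed in yeast as GST fusions and captured on glutathione beads. The pools were incubated for 30 min at room temperature with 200 nmole of a random double-stranded 16-mer DNA library in Tris/NaCl/DTT/glycerol buffer, then washed, crosslinked with 0.1% formaldehyde, proximity-ligated (BsaI/T4 ligase, 1 h, 37 °C), PCR-amplified and sequenced on an Illumina NextSeq500. Binding signal is each hexamer's read frequency for a factor divided by its frequency for the tag-only sample.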
# ELK4 = molecular target: T1, ELK4 (Homo sapiens, UniProt P28324-2 1-405)
# T1 sequence: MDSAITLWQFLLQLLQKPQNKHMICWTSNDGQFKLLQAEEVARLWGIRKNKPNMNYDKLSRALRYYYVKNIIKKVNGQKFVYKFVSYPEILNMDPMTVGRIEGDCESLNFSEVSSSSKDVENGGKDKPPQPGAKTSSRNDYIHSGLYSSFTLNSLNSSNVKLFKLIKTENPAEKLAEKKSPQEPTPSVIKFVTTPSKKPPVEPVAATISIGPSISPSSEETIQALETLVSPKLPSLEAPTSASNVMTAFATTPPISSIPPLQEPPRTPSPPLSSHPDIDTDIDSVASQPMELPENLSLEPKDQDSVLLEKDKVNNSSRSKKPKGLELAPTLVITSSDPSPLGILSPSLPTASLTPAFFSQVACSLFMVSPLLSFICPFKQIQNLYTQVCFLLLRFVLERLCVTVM
# Summary of the method: as §1
# ETV2 = molecular target: T2, ETV2 (Homo sapiens, UniProt O00321 1-342)
# T2 sequence: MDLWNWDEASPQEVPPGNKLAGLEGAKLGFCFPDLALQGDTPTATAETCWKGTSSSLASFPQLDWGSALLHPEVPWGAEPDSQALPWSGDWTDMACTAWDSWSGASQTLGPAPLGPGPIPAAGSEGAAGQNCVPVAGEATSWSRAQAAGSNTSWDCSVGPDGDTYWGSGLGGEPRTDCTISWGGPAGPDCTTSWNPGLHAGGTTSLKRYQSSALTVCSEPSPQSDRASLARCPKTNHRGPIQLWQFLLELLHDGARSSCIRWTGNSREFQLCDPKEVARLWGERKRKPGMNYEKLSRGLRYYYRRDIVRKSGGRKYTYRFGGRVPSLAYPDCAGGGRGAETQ
# Summary of the method: as §1
# ELF3 = molecular target: T3, ELF3 (Homo sapiens, UniProt P78545 1-371)
# T3 sequence: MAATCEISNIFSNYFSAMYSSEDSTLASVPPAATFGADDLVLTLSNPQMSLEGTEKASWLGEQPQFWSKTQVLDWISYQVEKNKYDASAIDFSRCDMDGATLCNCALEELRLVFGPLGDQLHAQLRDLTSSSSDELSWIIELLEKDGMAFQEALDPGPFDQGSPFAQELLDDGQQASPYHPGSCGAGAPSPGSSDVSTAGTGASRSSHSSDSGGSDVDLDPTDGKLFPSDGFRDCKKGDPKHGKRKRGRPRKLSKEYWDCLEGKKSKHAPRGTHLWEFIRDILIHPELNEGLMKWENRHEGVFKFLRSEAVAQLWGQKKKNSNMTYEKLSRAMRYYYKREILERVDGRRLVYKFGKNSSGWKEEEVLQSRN
# Summary of the method: as §1
# ERF = molecular target: T4, ERF (Homo sapiens, UniProt P50548 1-548)
# T4 sequence: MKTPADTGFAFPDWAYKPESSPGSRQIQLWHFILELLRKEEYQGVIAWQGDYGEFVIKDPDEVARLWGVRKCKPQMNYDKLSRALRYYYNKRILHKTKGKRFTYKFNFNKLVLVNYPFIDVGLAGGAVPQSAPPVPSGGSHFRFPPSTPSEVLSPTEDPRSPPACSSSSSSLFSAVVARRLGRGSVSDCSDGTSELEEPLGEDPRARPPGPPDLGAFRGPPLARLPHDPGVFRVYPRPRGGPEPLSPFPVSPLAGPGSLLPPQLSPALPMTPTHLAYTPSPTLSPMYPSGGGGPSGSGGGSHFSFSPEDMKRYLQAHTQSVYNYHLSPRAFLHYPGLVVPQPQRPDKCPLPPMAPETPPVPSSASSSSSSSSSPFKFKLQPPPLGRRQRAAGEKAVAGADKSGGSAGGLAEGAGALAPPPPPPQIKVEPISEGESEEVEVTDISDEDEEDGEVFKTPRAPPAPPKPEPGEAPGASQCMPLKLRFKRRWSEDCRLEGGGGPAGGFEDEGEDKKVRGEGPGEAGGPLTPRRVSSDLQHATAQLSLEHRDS
# Summary of the method: as §1
# ETV3L = molecular target: T5, ETV3L (Homo sapiens, UniProt Q6ZN32 1-361)
# T5 sequence: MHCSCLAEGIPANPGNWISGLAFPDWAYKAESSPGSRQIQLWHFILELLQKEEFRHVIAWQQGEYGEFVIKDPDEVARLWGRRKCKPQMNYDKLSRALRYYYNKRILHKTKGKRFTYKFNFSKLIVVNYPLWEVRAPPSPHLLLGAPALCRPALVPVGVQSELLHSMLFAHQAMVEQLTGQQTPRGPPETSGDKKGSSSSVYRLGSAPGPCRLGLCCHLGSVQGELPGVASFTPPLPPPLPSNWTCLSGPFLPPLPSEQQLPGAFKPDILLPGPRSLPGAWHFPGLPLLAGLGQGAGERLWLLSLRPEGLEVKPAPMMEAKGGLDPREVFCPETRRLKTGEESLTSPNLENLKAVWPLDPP
# Summary of the method: as §1
# ETS2 = molecular target: T6, ETS2 (Homo sapiens, UniProt P15036 1-469)
# T6 sequence: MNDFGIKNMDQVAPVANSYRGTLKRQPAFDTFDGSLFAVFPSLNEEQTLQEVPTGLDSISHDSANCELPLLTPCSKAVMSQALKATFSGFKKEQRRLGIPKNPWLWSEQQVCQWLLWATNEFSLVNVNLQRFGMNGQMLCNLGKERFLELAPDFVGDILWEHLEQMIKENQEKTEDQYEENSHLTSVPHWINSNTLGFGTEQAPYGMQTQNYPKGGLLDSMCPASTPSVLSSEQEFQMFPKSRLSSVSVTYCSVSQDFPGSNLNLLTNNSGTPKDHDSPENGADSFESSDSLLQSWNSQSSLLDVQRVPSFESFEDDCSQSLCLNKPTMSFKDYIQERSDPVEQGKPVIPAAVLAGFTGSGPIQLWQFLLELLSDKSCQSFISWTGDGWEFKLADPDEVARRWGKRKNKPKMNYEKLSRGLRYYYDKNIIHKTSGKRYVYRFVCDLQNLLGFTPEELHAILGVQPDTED
# Summary of the method: as §1
# SPDEF = molecular target: T7, SPDEF (Homo sapiens, UniProt O95238 1-335)
# T7 sequence: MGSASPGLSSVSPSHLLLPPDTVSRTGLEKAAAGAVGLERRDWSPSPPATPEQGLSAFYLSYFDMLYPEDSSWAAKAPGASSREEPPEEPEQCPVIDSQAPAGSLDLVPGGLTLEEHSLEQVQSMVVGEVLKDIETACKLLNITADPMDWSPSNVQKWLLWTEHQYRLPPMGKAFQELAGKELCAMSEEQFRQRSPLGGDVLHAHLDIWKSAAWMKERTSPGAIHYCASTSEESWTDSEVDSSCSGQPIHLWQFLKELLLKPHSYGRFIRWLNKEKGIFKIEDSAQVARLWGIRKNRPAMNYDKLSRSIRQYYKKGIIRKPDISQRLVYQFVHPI
# Summary of the method: as §1
# ETV6 = ETV6 (Homo sapiens, UniProt P41212 1-452)
# Summary of the method: as §1
# Chain of ELF4 (Q99607 whole entry, the tested form may be a part): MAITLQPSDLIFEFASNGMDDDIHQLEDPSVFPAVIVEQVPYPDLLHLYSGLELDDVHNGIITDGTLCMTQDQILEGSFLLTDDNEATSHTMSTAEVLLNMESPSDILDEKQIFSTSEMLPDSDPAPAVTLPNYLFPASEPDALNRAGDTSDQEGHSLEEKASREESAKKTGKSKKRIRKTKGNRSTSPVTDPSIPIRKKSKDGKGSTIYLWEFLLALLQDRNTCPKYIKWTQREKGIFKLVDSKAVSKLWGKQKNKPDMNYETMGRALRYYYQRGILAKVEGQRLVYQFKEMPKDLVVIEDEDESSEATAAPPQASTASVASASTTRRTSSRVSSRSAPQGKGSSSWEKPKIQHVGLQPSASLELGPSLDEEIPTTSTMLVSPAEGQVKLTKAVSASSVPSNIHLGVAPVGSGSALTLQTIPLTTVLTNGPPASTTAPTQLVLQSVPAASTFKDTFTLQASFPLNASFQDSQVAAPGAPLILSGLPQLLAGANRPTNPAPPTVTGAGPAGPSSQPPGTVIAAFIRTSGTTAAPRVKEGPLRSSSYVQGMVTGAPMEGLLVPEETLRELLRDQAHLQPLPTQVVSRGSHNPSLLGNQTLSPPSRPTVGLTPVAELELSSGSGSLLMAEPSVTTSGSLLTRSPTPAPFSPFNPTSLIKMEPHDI
# Chain of ETV6 (P41212 whole entry): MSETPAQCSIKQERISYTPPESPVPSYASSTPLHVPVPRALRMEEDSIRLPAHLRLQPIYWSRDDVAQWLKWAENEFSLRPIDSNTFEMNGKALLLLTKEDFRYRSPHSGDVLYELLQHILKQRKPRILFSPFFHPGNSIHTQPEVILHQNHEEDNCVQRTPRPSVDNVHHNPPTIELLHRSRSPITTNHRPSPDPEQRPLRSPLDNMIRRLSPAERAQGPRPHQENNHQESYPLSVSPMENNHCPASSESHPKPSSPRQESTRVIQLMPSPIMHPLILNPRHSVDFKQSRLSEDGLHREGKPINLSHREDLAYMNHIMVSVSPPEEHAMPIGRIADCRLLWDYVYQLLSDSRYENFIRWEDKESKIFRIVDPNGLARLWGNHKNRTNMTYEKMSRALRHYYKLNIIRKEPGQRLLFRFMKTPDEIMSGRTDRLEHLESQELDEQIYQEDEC
sequence,measurement,setting,value
GCCCAA,binding signal,ELF4,"1.12 fold enrichment (6-mer frequency, TF over GST control)"
same,binding signal,ELK4,"1.07 fold enrichment (6-mer frequency, TF over GST control)"
same,binding signal,ETV2,"1.24 fold enrichment (6-mer frequency, TF over GST control)"
same,binding signal,ELF3,"1.05 fold enrichment (6-mer frequency, TF over GST control)"
same,binding signal,ERF,"1.08 fold enrichment (6-mer frequency, TF over GST control)"
same,binding signal,ETV3L,"1.04 fold enrichment (6-mer frequency, TF over GST control)"
same,binding signal,ETS2,"1.09 fold enrichment (6-mer frequency, TF over GST control)"
same,binding signal,SPDEF,"1.08 fold enrichment (6-mer frequency, TF over GST control)"
same,binding signal,ETV6,"1.02 fold enrichment (6-mer frequency, TF over GST control)"

# Reference: paper PMC7862700, “An all-to-all approach to the identification of sequence-specific readers for epigenetic DNA modifications on cytosine”
